The results in this text go back to the supplement of paper PMC6555819.

The experiment deals with VDR:RXRa (NR concentration 270 nM, RXRa partner concentration 90 nM). Briefly: PBM binding z-score (relative to random genomic background probes); higher = stronger binding; sequences stand for … in GC…GCGATTGACAGCGTAGAATGAAGG
The method, then: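 Protein-binding microarray (Agilent 4x180K custom design, double-stranded 60-nt probes: 5' GC cap, 34-nt variable region, 24-nt constant primer region; full probe sequence given). Purified or IVT nuclear receptor:RXRα heterodimers (3:1 NR:RXRα, mostly 270:90 nM) or homodimers were incubated for 1 h in PBS with 2% milk and no ligand, then detected with Alexa488 antibodies. Fluorescence from o1-orientation probes (~5 replicates averaged) was converted to z-scores against 500 random hg19 background probes. Variable regions are seed direct-repeat (DR0–DR5) sites, all their single-nucleotide variants and half-site ablations.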
As to TAGCCTAGGTCATTGGGCCAGAATAGTACGCATC, the PBM binding z-score turned out to be 2.01.

On to TCGAGTAGGTTAGCCGGGGCATTCAGCCAACATA, for which the PBM binding z-score turned out to be 2.46.

For GCGACTGGGGCATCAGCACGTTACCATAACTTAA, the PBM binding z-score was -0.365.

In turn, TCGAGTAGGTTAGTCGGGGCATACAGCCAACATA came in with a PBM binding z-score of 1.74.

Sequence AGAACGAGGGCGCGCTGAGTTGATAGCAGAGTAG displayed a PBM binding z-score of 0.589.

As for CCGTACGGGTCACTGACAGGTTATAGCATTTGGA, the PBM binding z-score amounted to 3.72.

As to AGAATGAGGTTACCAAAGATCACGGAAACGCTTG, the PBM binding z-score stood at 1.97.

CCAGACAGGTGAGCAGGTAACTCAGCCTCGATTA: the PBM binding z-score was -0.287.

CCTAGCAAGCCAATCTGGGTCACTCAAGGCTTGA yielded a PBM binding z-score of 0.396.

In turn, CAAACTAGGTCACCGCAAGGTCAAAGTCCGCATG returned a PBM binding z-score of 6.39.

In turn, TCATATAGGTCAATGCTAGGTGAAAGTCCGATCT had a PBM binding z-score of 2.9.

On to GGAACGAGGGCAAGATGATAGCAGAGTTTGATGG, for which the PBM binding z-score amounted to 0.221.

The sequence ATCTCTAGGTAACCAAGTTCCGTGAATGCCGAAC had a PBM binding z-score of 0.306.

In turn, TCTAGTTGGTCAAAGGTCACACCCTCGAAATGCG gave a PBM binding z-score of 5.06.

CCTACTGTGCCAAGGTCATTGATCAGTCAAAGCA yielded a PBM binding z-score of 3.52.

The sequence TCATATAGGTAAAAGGTGATAGTCGGTGTGGTAA returned a PBM binding z-score of 1.13.

CCTTACGGGTCACTCCAGGTTATAGCCTCGGAGT: the PBM binding z-score stood at 4.09.

GCTTACGGGTCATAGGTTATAGCATGAATAGAAT yielded a PBM binding z-score of 3.91.

For the sequence CGAACTAGGTCATCCAAGACAGTGAATACATTGA, the PBM binding z-score was found to be 2.57.

As to AGAATGAGGCTATTAAGATCAGGGAATTGCGGTC, the PBM binding z-score is -0.0838.

CGTCCAAGGTCAACGGTCAGTGAAGAGATGACGG returned a PBM binding z-score of 4.18.

Turning to CGTCAAAGTTCAAGGTAACGTCACAGAAAGCAGC, the PBM binding z-score amounted to 3.96.

Consider TCTTGTTGATCAGCAGGTTAAGAAAGCTGGCCAA, for which the PBM binding z-score turned out to be 0.36.

Regarding AGTCAAAGTTCACTAGGTAATGTAAGATTCAGCT, the PBM binding z-score was found to be 3.84.

GGAACGAGGGCATCCGAGTTGATAGCATGGCGAT: the PBM binding z-score turned out to be 3.18.

The sequence CAAACTAGGTCACGACAGGTCAAAGTCGAATGAC displayed a PBM binding z-score of 6.07.

For GCAGACAGGTGAAACGCAGGAAACTCAGGGTGGC, the PBM binding z-score is -0.533.

TAACCTAGGTCATGCGGGCCAGTATAGTGTCGGC gave a PBM binding z-score of 3.55.

CCGAGAAGGTTATGGGGCATTCAGGCAACGGTGA displayed a PBM binding z-score of 0.66.

Sequence ACTATTAGTTCAGACGAGGGCAACCGATAGGTTG returned a PBM binding z-score of 2.84.

CGAACTAGGTCAGAACAGGACAGTGGAGGATGAT gave a PBM binding z-score of 0.581.

For the sequence ATCGAAAGATCGAGGTGAGTATAGAGAAAGGGAA, the PBM binding z-score is -0.327.

CTAACGAGGGCATGAGTTGATAGCAAATGCCGAT showed a PBM binding z-score of 1.4.

Take GCTGCTAGGTCAGGTTGGTCATCTAACGGGTACG: the PBM binding z-score stood at 1.25.

In turn, GCTTACGTGTCAAAGGTTATAGCATGAATAGAAT registered a PBM binding z-score of 2.29.

As to GCTTGTAGATCAAGGTTGAGAAAGACTAAGCTAA, the PBM binding z-score is -0.388.

In turn, GATACAGGGTCAAGGCCAGATTACGCGTATTGAT came in with a PBM binding z-score of 4.45.

In turn, CGAACTAGGTCAGGGACAGTGAATCTCCGCACGC yielded a PBM binding z-score of 0.457.

TCATATAGGTAAAGGTGAAACTCGAACGATATGA had a PBM binding z-score of 0.901.

For CGAACTAGGTCAGAACTGGACAGTGAAGGATGAT, the PBM binding z-score is 0.181.
